Experimental data: PubChem BioAssay
This is one part of the list. The source made the active and inactive calls.

Experiments:
[1] = target: Inward rectifier potassium channel 2 (Mus musculus) (UniProt P35561); assay: mouse Kir2.1 channel blockers, retest, confirmation, cell-based, FluxOR thallium flux, duplicate (AID 2032;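 active means Primary-screen hit whose thallium flux fell at least 3 control SD below untreated wells in both duplicates, with normal baseline fluorescence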); conditions: Kir2.1-expressing cells, FluxOR thallium flux fluorescence, at 10 µM; active compounds read low
Sequence of Inward rectifier potassium channel 2 (Mus musculus) (P35561 whole entry, looked up): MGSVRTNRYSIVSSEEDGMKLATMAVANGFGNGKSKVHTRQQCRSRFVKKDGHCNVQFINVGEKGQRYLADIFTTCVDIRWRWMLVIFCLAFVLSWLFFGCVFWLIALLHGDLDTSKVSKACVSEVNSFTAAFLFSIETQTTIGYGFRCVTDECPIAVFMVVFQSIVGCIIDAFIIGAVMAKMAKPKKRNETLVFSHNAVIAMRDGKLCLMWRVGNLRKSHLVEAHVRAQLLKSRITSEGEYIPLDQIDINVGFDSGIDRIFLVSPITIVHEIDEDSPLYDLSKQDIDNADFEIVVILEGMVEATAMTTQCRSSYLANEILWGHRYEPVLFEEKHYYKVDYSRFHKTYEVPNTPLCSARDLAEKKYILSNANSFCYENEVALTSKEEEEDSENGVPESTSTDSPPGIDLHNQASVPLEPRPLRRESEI

[2] = nonspecific thallium flux effects in parental HEK293 cells, confirmation, counter-screen for Kir2.1 inhibitor project, cell-based, FluxOR thallium flux, duplicate, single concentration (AID 2105); conditions: FluxOR thallium flux fluorescence, at 10 µM; 0% = unstimulated blank wells;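 on FluxOR signal as % of negative control (100 = no effect): percent is based on the flux ratio of peak minus minimum fluorescence over baseline F0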
[3] = nonspecific thallium flux increase in parental CHO-K1, confirmation, counter-screen for KCNQ2 potentiator project, cell-based, FluxOR thallium flux, duplicate (AID 2282;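 active means signal rise of at least 3 SD above the untreated control mean, in both duplicate wells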;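 further: counter screen of KCNQ2 potentiator hits so any rise reflects channel-independent effects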); conditions: parental CHO-K1 cells, FluxOR thallium flux fluorescence; at 10 µM; active compounds read high; zero = vehicle mean+3SD, 100% = vehicle-minus-blank window
[4] = target: Potassium voltage-gated channel subfamily KQT member 1 (Homo sapiens) (UniProt P51787); assay: human KCNQ1 channel potentiation off-target, confirmation, selectivity assay for KCNQ2 potentiator project, cell-based, CHO, FluxOR thallium flux (AID 2283;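 active means fluorescence ratio rise of at least 3 SD of vehicle wells above their mean, in both replicate wells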;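 further: 0% = vehicle mean plus 3 SD and 100% = vehicle minus unstimulated blank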); conditions: CHO KCNQ1 stable, FluxOR thallium flux fluorescence; at 10 µM; active compounds read high; beyond 3SD, as % of vehicle-control signal
Sequence of Potassium voltage-gated channel subfamily KQT member 1 (Homo sapiens) (P51787 whole entry, looked up): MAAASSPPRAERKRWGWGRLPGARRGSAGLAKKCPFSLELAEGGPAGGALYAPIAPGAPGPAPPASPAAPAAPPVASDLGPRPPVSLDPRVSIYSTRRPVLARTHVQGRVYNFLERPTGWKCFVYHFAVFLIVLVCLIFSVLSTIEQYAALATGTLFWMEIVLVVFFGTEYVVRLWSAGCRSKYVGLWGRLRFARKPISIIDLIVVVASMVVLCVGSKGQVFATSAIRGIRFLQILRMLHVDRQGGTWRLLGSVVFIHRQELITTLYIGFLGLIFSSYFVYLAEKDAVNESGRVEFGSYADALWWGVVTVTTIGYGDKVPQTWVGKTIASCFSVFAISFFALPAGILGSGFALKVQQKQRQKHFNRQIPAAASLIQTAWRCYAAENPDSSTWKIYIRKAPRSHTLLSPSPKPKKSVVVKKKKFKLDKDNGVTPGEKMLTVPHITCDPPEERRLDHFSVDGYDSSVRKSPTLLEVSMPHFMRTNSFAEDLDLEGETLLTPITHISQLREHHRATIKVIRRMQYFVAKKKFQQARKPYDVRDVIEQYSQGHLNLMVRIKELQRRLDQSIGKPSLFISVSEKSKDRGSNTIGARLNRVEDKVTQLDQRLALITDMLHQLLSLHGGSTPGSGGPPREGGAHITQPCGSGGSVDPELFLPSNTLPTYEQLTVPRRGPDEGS

[5] = target: Potassium voltage-gated channel subfamily KQT member 2 (Rattus norvegicus) (UniProt O88943); assay: rat KCNQ2 channel potentiators, confirmation, cell-based, CHO, FluxOR thallium flux, duplicate (AID 2287;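 active means fluorescence ratio rising 3 SD or more over the vehicle control mean in both replicates, plus primary screen hit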;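 further: peak minus minimum thallium fluorescence divided by baseline after K/Tl stimulus; 0% = vehicle mean plus 3 SD and 100% = vehicle minus unstimulated blank difference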); conditions: CHO-KCNQ2 cells, FluxOR thallium flux fluorescence; at 10 µM; active compounds read high
[6] = target: Inward rectifier potassium channel 2 (Mus musculus) (UniProt P35561); assay: PubChem AID 2345; conditions: HEK293 Kir2.1, FluxOR thallium flux fluorescence; at 10 µM; active compounds read high;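 further: 0% = vehicle mean plus 3 SD and 100% = vehicle minus no-stimulus blank window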
[7] = target: Potassium voltage-gated channel subfamily KQT member 2 (Rattus norvegicus) (UniProt O88943); assay: potentiators of retigabine-insensitive KCNQ2 W236L, mechanism study for KCNQ2 potentiator project, cell-based, rat KCNQ2 W236L, CHO, automated patch clamp (AID 2558;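 active means current increase at least 3 SD of the untreated controls above them in both duplicate recordings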); conditions: at 25 µM; outcome: automated patch clamp current
[8] = target: Short transient receptor potential channel 4 (Mus musculus) (UniProt Q9QUQ5); assay: mouse TRPC4 membrane potential modulation by TRPC6 hits, confirmation, selectivity assay for TRPC6 inhibitor project, cell-based, second specificity screen, HEK293 TRPC4/mu-opioid (AID 2776;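 active means compounds whose fluorescence signal differed from control wells by over 3 SD, either direction, in both duplicate plates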); conditions: HEK293 TRPC4/MOR, membrane potential dye fluorescence, at 10 µM, channel activated by saturating DAMGO dose; active compounds read high
Sequence of Short transient receptor potential channel 4 (Mus musculus) (Q9QUQ5 whole entry, looked up): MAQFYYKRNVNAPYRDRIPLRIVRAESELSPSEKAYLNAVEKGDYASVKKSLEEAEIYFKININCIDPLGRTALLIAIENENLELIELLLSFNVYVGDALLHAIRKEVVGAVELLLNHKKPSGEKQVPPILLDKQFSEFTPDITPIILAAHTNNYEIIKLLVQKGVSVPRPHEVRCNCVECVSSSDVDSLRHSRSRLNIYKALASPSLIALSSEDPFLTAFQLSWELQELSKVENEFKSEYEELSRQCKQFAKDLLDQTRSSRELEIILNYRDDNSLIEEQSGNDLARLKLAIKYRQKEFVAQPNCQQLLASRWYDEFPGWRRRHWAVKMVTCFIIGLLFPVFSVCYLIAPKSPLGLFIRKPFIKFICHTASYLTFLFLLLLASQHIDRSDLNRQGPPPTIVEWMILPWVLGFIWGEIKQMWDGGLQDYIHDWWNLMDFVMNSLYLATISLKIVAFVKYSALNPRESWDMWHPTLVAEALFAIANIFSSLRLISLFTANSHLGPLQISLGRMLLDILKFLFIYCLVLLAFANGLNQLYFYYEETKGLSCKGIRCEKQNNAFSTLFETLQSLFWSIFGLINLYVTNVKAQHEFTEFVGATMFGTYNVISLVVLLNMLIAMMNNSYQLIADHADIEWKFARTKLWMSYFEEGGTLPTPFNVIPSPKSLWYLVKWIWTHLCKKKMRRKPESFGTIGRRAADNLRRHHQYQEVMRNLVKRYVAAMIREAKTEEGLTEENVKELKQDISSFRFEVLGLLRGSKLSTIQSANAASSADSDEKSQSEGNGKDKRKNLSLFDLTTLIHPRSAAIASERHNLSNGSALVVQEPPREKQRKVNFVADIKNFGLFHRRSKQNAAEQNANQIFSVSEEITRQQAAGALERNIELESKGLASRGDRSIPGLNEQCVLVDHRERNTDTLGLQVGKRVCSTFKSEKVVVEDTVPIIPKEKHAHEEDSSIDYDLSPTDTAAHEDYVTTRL

[9] = system: transient receptor potential cation channel C4 (TRPC4), mouse; assay: mouse TRPC4 modulation by TRPC6 hits, confirmation, selectivity assay for TRPC6 inhibitor project, cell-based, HEK293 TRPC4/mu-opioid, membrane potential dye (AID 2777;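 active means rise or fall in signal beyond 3 SD of buffer-only wells in both replicate plates, either sign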;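 further: integrated kinetic ratio of fluorescence range over baseline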); conditions: membrane potential fluorescence, at 10 µM
[10] = nonspecific membrane potential effects, parental HEK293, confirmation, counter-screen for TRPC6 inhibitor project, cell-based, second counter screen (AID 2779;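 active means membrane potential signal moving either way by over 3 SD of the maximum-effect control, in both duplicate plates, meaning non-specific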); conditions: parental HEK293 membrane potential dye fluorescence; at 10 µM; maximal acetylcholine challenge after compound addition
[11] = membrane potential modulation in parental HEK293, confirmation, counter-screen for TRPC6 inhibitor project, cell-based (AID 2780;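 active means membrane potential signal shifting up or down by more than 3 SD of buffer-only wells, on both duplicate plates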;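 further: plate controls were buffer EC0 wells for no effect and acetylcholine ECmax wells for full effect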); conditions: parental HEK293 membrane potential dye fluorescence; at 10 µM
[12] = target: Short transient receptor potential channel 6 (Mus musculus) (UniProt Q61143); assay: mouse TRPC6 channel inhibitors, confirmation, HEK293 cells, membrane potential dye, duplicate (AID 488960;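 active means fluorescence ratio falls more than 5 SD below the full-stimulation control mean, in both duplicate runs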;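 on inhibition: integrated fluorescence ratio of peak minus minimum over baseline after agonist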); conditions: ACh-evoked depolarization, at 10 µM; active compounds read high
Sequence of Short transient receptor potential channel 6 (Mus musculus) (Q61143 whole entry, looked up): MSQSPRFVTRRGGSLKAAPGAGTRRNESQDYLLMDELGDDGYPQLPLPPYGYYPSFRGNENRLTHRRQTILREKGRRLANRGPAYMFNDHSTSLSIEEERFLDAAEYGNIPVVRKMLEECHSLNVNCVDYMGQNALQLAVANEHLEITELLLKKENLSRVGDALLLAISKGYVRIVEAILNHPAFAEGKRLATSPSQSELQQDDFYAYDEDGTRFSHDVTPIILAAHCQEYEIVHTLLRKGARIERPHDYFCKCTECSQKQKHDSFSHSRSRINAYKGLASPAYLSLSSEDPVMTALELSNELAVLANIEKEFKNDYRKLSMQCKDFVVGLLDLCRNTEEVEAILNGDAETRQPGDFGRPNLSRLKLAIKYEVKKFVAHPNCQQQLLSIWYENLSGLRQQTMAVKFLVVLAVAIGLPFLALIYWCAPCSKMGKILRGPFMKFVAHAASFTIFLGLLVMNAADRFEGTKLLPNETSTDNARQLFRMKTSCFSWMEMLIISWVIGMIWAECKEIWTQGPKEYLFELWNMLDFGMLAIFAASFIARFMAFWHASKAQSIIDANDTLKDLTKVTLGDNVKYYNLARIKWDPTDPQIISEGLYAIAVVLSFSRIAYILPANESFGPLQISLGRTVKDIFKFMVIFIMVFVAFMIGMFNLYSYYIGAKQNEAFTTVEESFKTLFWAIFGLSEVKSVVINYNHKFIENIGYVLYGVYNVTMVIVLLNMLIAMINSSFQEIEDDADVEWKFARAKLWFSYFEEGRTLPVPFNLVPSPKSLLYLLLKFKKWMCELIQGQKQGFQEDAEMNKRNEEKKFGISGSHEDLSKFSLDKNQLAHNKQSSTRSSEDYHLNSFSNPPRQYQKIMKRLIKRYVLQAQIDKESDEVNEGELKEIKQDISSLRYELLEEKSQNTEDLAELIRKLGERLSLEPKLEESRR

[13] = target: Short transient receptor potential channel 6 (Mus musculus) (UniProt Q61143); assay: mouse TRPC6 channel activators, confirmation, HEK293 cells, membrane potential dye, duplicate (AID 488961;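 active means ratio signal rise beyond 5 SD above unstimulated control wells' mean, seen in both duplicate runs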); conditions: HEK293-TRPC6 membrane potential dye fluorescence, FDSS, at 10 µM; active compounds read high
[14] = target: Potassium voltage-gated channel subfamily KQT member 1 (Homo sapiens) (UniProt P51787); assay: KCNQ1 potassium channel inhibitors, confirmation, cell-based, Tl flux, duplicate (AID 588353;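 active means primary screen active, with duplicate mean exceeding buffer control mean plus 3 SD of buffer wells, cut at about 28% in these data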;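 further: 0% = buffer control ratio and 100% = XE991 inhibitor control ratio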); conditions: KCNQ1 cell line, FluxOR thallium flux fluorescence; at 10 µM; active compounds read high
[15] = thallium flux effects in parental CHO cells, counter-screen for KCNQ1 inhibitor project, cell-based, Tl flux (AID 588366;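 active means mean of duplicate thallium-flux fluorescence ratios in parental host cells more than 5 SD below the buffer control mean, cut at about 0.38 in these data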;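 further: ratio is peak minus minimum fluorescence divided by baseline fluorescence; actives read low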); conditions: parental CHO-K1, FluxOR thallium flux fluorescence ratio; at 10 µM; active compounds read low; zero means no signal rise above baseline
[16] = target: Potassium voltage-gated channel subfamily KQT member 2 (Rattus norvegicus) (UniProt O88943); assay: KCNQ2 channel inhibition, selectivity assay for KCNQ1 inhibitor project, cell-based (AID 651746;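 active means mean percent inhibition of the KCNQ2 thallium signal more than 5 SD above the buffer-only control wells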;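 on inhibition: 0% = buffer control wells and 100% = XE-991 inhibitor control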); conditions: KCNQ2 cells, FluxOR thallium flux fluorescence, at 10 µM; active compounds read high
[17] = target: Potassium voltage-gated channel subfamily E member 1 (Homo sapiens) + Potassium voltage-gated channel subfamily KQT member 1 (Homo sapiens) (UniProt P15382+P51787); assay: KCNQ1/KCNE1 channel inhibition, selectivity assay for KCNQ1 inhibitor project, CHO-K1 cells, thallium flux, FluxOR (AID 652147;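 active means mean percent inhibition of duplicate wells above the buffer-only control mean plus 3 SD of those controls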); conditions: FluxOR thallium flux fluorescence, at 10 µM
Sequence of Potassium voltage-gated channel subfamily E member 1 (Homo sapiens) + Potassium voltage-gated channel subfamily KQT member 1 (Homo sapiens) (P51787 whole entry, looked up): as the sequence (P51787 whole entry, looked up) above

[18] = target: Potassium voltage-gated channel subfamily KQT member 1 (Homo sapiens) (UniProt P51787); assay: KCNQ1 channel inhibitors, confirmation, orthogonal assay, cell-based, automated electrophysiology (AID 624120;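 active means KCNQ1 current drop exceeding 3 SD of negative control wells, seen in both duplicate runs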); conditions: KCNQ1-CHO cells, automated patch clamp current; at 10 µM

CC(NC(=O)Nc1cccc([N+](=O)[O-])c1)c1ccc2c(c1)OCO2 (stereo not given)
active: activity increase over 3SD of controls [3] 19.3% | activation over 3SD threshold [4] 80% | potentiation, less the hit threshold [5] 30.7%
inactive: outcome [1] | outcome [2] | activity over 3SD threshold [6] -29.4% | outcome [7]

Cc1ccc2nc(C)c3c(c2c1)N(c1ccccc1)CC3
inactive: outcome [2] | outcome [9] | outcome [10] | outcome [12] | outcome [13] | fluorescence ratio (Tl flux) [15] 0.419 | outcome [17]
active: Tl flux remaining, % of negative control (active compounds read low) [1] 27.5% | inhibition [8] 32% | membrane potential signal change [11] -212% | inhibition [14] 46% | inhibition [16] 83.7%

Cc1ccc(NC(=O)C2CC2c2ccccc2)cc1 (stereo not given)
active: activity increase over 3SD of controls [3] 58.6% | activation over 3SD threshold [4] 64.2% | potentiation, less the hit threshold [5] 26.2%
inactive: outcome [1] | outcome [2] | activity over 3SD threshold [6] -35.9% | outcome [7]

Cc1cccc(NC(=O)c2nc(S(=O)(=O)Cc3ccccc3)ncc2Cl)c1
inactive: outcome [1] | outcome [2] | activity increase over 3SD of controls [3] -15.5% | activation over 3SD threshold [4] -22.3% | activity over 3SD threshold [6] -36% | outcome [7]
active: potentiation, less the hit threshold [5] 4%

S=C(NCc1ccc(Cl)cc1)NC12CC3CC(CC(C3)C1)C2
active: activity increase over 3SD of controls [3] 46.3% | potentiation, less the hit threshold [5] 9% | inhibition [14] 143% | outcome [18]
inactive: outcome [1] | outcome [2] | activation over 3SD threshold [4] -0.2% | activity over 3SD threshold [6] -9.25% | outcome [7] | fluorescence ratio (Tl flux) [15] 0.521 | outcome [16] | outcome [17]

O=C(NC(Nc1nc2ccc([N+](=O)[O-])cc2s1)(C(F)(F)F)C(F)(F)F)c1ccccc1
inactive: outcome [1] | outcome [2] | outcome [10]
active: inhibition [8] 45% | activity change, negative = inhibition [9] 60.8% | membrane potential signal change [11] 36.6% | inhibition [12] 93.7%

Cc1cc2oc3ccc(NCCC4CCCN4C)cc3c(=O)c2cc1C (stereo not given)
inactive: outcome [1] | outcome [10] | outcome [12] | outcome [13]
active: FluxOR signal as % of negative control (100 = no effect) [2] 67.5% | inhibition [8] 63% | activity change, negative = inhibition [9] 8.34% | membrane potential signal change [11] 5.47%
